Laboratory results taken from PubChem BioAssay AID1578 (Sanford-Burnham Center for Chemical Genomics, 2009).
Values joined by “and” are separate entries in the source; they are usually repeats but may differ in a detail not shown here. Equal values may be shown once. Screen size: about 290,000 compounds; about 3,000 (1%) were called active. No stated cut-off is given here; in the data, active means inhibition mostly above about 36% (no sharp cut-off); inactive means mostly below about 34%. The full list was thinned out, with actives kept by preference.

experiment: NOD1 signaling inhibitors, primary screen, cell-based, luminescence, uHTS (AID 1578); details: NOD1-driven NF-kB luciferase reporter cells, at 4 µM, stronger effect = higher value;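 further: HEK-293T reporter cells stimulated with the NOD1 agonist gamma-tri-DAP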

inhibition, active:
Cc1ccc2c(Cl)c(C(=O)Nc3cccnc3)sc2c1 87.9%
CC1CCCN(c2nc3ccccc3nc2C(C#N)S(=O)(=O)c2ccccc2)C1 (centres undefined) 102%
CCOc1ccccc1NC(=O)c1cc(C(=O)c2cc(Br)ccc2O)coc1=N 56.4%
N#Cc1c(Cl)nsc1NC(=O)c1ccccc1 89.1%
COc1ccc(S(=O)(=O)N(C)C)cc1NC(=O)COC(=O)CC1CCCC1 41.4%
N=C1/C(=C/c2cccs2)C(=O)N=C2SN=C(SCc3ccccc3)N12 80.4%

inhibition, inactive:
C[C@@H]1ON(C2CCCCC2)[C@H]2c3nc4ccccc4n3C[C@@H]12 -10.2%
O=C(CC1C(=O)NCCN1Cc1cccc(F)c1)NC1CCC1 (centres undefined) -28.3%
COC(=O)c1ccccc1NC(=O)Nc1cc(C)ccn1 -16.6%
CCCCCc1ccc(-c2ccc(/C=C/C(=O)O)cc2)nc1 -27.7%
Cc1ccc2c(c1)c(N=O)c(O)n2Cc1ccc(Cl)cc1 31.7%
O=S(=O)(Cc1ncc(C(F)(F)F)cc1Cl)c1ccccc1 18%
Cc1cc(NS(=O)(=O)c2ccc(NC(=O)c3ccco3)cc2)no1 9.2%
CCOc1ccc(NS(=O)(=O)c2ccc(NC(=O)C3CC3)cc2)cc1 23.9%
COCCCNC(=S)NNC(=O)Cn1nc(C)c(Br)c1C 0.3%
COc1ccc(C(=O)N/N=C/c2ccc(OC)c(COc3ccccc3)c2)cc1 3.5%
NC(=O)c1cc2ccccc2o/c1=N\NC(=O)c1ccc(F)cc1 -3.2%
O=C(CSc1nc2ccccc2n1-c1ccccc1)Nc1ncc(Cl)cc1Cl 48.8%
O=C(O)c1ccc(NC2=C(n3nnc4ccccc43)C(=O)c3ccccc3C2=O)cc1 -3.8%
C=CCNc1nnnc2c1sc1nc(N3CCOCC3)c3c(c12)CCCC3 -1.1%
COc1cc(OC)cc(-c2nnc(Nc3nc4c(F)cccc4s3)o2)c1 21%
Cc1nnn(C23C[C@@H]4C[C@@H](CC(C(=O)N5CCN(c6ccccc6)CC5)(C4)C2)C3)n1 -7%
Cc1ccc(N/N=C(/Sc2nnnn2-c2ccccc2)C(=O)c2ccccc2)cc1 -42.4%
CC1=CC(C)(C)N2C(=O)C3(C(C#N)=C(N)Oc4cc(C)oc(=O)c43)c3cccc1c32 (centres undefined) -1.1%
Oc1ccc(N=Nc2c(O)ccc3ccccc23)cc1 24%
CCOCCOC(=O)c1[nH]c2c(c1C)C(=O)CC(c1cc(OC)c(OC)c(OC)c1)C2 (centres undefined) 4.2%
CC(=O)n1c2ccccc2c2ccccc21 11.7%
Cc1csc(N/N=C/c2ccccn2)n1 8.7%
O=C(Cn1c(O)c(/C=C2\C=Nc3ccccc32)sc1=O)N1CCOCC1 12.6%
Cn1c(=O)c2c(nc(Oc3ccccc3)n2C)n(C)c1=O 9.4% and -13.9%
O=C(NCC1CCCO1)c1ccc(S(=O)(=O)N2CCC(c3nc4ccc(Cl)cc4[nH]3)CC2)cc1 (centres undefined) -25.9%
Cc1ccc(C(=O)COC(=O)CCC(=O)Nc2cc(Cl)ccc2Cl)cc1[N+](=O)[O-] 7.9%
CCOC(=O)c1ccc(Nc2c(OCC)c(=O)c2=O)cc1 8%
COc1ccc(CNC(=O)CCSCc2ccc(C)cc2)cc1 -7.5%
Cc1ccc(CN2C3=NCCCN3c3ccccc32)cc1 -29.5%
COc1cc(S(=O)(=O)n2nc(C)cc2C)ccc1Cl -30.9%
CC(=O)Nc1ccc(S(=O)(=O)N2CCN(c3ncccn3)CC2)cc1 -2%
COc1ccccc1CNc1nc(C)c(C(C)=O)s1 12.6%
O=C1CN(/N=C/c2ccc([N+](=O)[O-])o2)C(=O)N1 -4.5%
COc1cccc(-n2c([S-])c(C(=O)Nc3ccc(C(F)(F)F)cc3)[n+]3ccccc23)c1 -8.9%
Cc1cccc(-c2oc3ccccc3c2C#CCCO)c1 -12.5%
CC1(C)CC(=O)/C(=C(\O)CCCN2C(=O)c3ccccc3C2=O)C(=NCCO)C1 -17.2%
O=c1[nH][nH]c(C(F)(F)F)c1C=NCc1cccc(Cl)c1 -0.4%
O=C(Cn1c(C(F)(F)F)nc2ccccc21)N1CCCC1 -9.5%
O=C(O)c1cccc(C(=O)c2cccc(C(=O)O)c2)c1 -26.4%
CN(C)S(=O)(=O)c1cccc(CSc2cccc[n+]2[O-])c1 -15.4%
Cc1ccc(C2C(C=Nc3c(C)n(C)n(-c4ccccc4)c3=O)=C(c3ccccc3)Oc3ccccc32)cc1 (centres undefined) 29.1%
O=C(Nc1ccc(N2CCCCCC2)cc1)c1ccccc1Cl -33.9%
Cc1cccc(COCC(CC(C)C)N2CCN(C(=O)c3ccc(C(F)(F)F)cc3)CCC2=O)c1 (centres undefined) -5.2%
